PubChem BioAssay (EPA / NIEHS)
Results filed as inconclusive are left out. Calls of active or inactive are those of the source. How the source made its calls, unless noted: active means hit-call score of the fitted dose curve at least 0.9, where 1 is the maximum; inactive means score below 0.9.

Legend:
[1] = ACEA_ER_80hr: ACEA Biosciences xCELLigence Real-Time Cell Analysis on Estrogen Receptor Agonism for Proliferation (AID 2282667; active means hit-call score of the fitted dose curve at least 0.9, where 1 is the maximum); settings: T47D proliferation, impedance (xCELLigence), 80 h
Summary of the method: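 Real-time impedance growth kinetics of human T-47D breast cells read 80 h after dosing, gain-of-signal fitted relative to DMSO. Compounds: 1:4 serial series, top final concentration 100 uM, n = 2.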

[2] = ATG_CRE_CIS: Attagene CIS-FACTORIAL HepG2 Assay for human cAMP Responsive Element (CRE) binding protein 3 (AID 2282926); settings: HepG2 CRE cis-reporter, Attagene multiplexed mRNA; actives raise or lower the signal
Summary of the method: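 Endogenous transcription factor activity read via CRE-regulated reporter transcripts in transfected HepG2 cells. After 24 h exposure, RNA was reverse-transcribed, amplified, fluorescently labelled and sized by capillary electrophoresis; gain or loss fitted against DMSO.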

[3] = target: CCAAT/enhancer-binding protein beta (Homo sapiens) (UniProt P17676); experiment: ATG_C_EBP_CIS: Attagene CIS-FACTORIAL HepG2 Assay for human CCAAT/Enhancer Binding Protein (C/EBP) beta (AID 2282927); settings: HepG2 Attagene cis-factorial transcription factor reporter; actives raise or lower the signal
Summary of the method: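 RT-PCR/capillary electrophoresis fluorescence of reporter mRNA, 24 h post-dose, in HepG2 cells carrying transfected cis-promoter reporter units. Bidirectional curve fitting against DMSO baseline captures gain or loss of signal.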

[4] = ATG_CMV_CIS: Attagene CIS-FACTORIAL HepG2 Assay for human CMV (Internal Marker) (AID 2282928); settings: HepG2 CMV promoter reporter, transcription factor profiling; actives raise or lower the signal;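 further: endpoint acts as a background internal control marker rather than a target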
Summary of the method: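 Readout: fluorescent reporter cDNA fragments separated by capillary electrophoresis after RT-PCR and HpaI cut. Cells: HepG2 carrying transfected cis-promoter reporter constructs, dosed 24 h. Endpoint serves as background internal-marker control, fit bidirectionally versus DMSO.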

[5] = ATG_DR4_LXR_CIS: Attagene CIS-FACTORIAL HepG2 Assay for human Liver X Receptor (LXR), DR4 submotif (AID 2282929); settings: HepG2 Attagene DR4 cis-reporter, mRNA transcription; actives raise or lower the signal
Summary of the method: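 Readout: reporter transcript fluorescence after RT-PCR and capillary electrophoresis, fitted bidirectionally against DMSO controls. Human HepG2 liver cells carried transiently transfected multiplexed reporter constructs; endogenous transcription factor activity measured 24 h post-dosing.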

[6] = target: Aryl hydrocarbon receptor (Homo sapiens) (UniProt P35869); experiment: ATG_Ahr_CIS: Attagene CIS-FACTORIAL HepG2 Assay for human Aryl Hydrocarbon Receptor (Ahr) (AID 2282930); settings: HepG2 AhR cis-factorial reporter transcription; actives raise or lower the signal
Summary of the method: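 HepG2 cells transiently transfected with cis-element-driven multiplexed reporter transcription units; endogenous transcription factor activity measured as reporter mRNA 24 h after dosing. RT-PCR, 6-FAM labelling, HpaI digestion, capillary electrophoresis; bidirectional fitting versus DMSO baseline.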

[7] = ATG_AP_1_CIS: Attagene CIS-FACTORIAL HepG2 Assay for human Activator Protein 1 (AP-1) (AID 2282931); settings: HepG2 Attagene cis-factorial AP-1 reporter mRNA; actives raise or lower the signal
Summary of the method: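 Reporter transcripts were measured 24 h after dosing by RT-PCR and capillary electrophoresis of fluorescent fragments. Cells: HepG2 carrying transfected cis-regulated reporter constructs reading endogenous factor activity. Gain or loss fitted against DMSO.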

[8] = ATG_AP_2_CIS: Attagene CIS-FACTORIAL HepG2 Assay for human Activator Protein 2 (AP-2) (AID 2282932); settings: HepG2 AP-2 cis-reporter, Attagene transcription factor profiling; actives raise or lower the signal
Summary of the method: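 Cells (HepG2) transfected with promoter-driven reporter constructs, treated 24 h. Total RNA reverse-transcribed, reporter cDNA PCR-amplified, FAM-labelled by primer extension, digested, resolved by capillary electrophoresis. Activity fitted both directions versus DMSO.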

[9] = ATG_BRE_CIS: Attagene CIS-FACTORIAL HepG2 Assay for human Bone Morphogenetic Protein (BMP) Response Element (BRE) (AID 2282933); settings: HepG2 BMP response element reporter, Attagene transcription factor profiling; actives raise or lower the signal
Summary of the method: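 HepG2 cells transiently transfected with multiplexed cis-element reporter units were dosed with chemical for 24 h. Reporter mRNA was measured by RT-PCR with fluorescent labelling, HpaI digestion and capillary electrophoresis; bidirectional fitting relative to DMSO.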

[10] = target: Retinoic acid receptor alpha (Homo sapiens) (UniProt P10276); experiment: ATG_DR5_RAR_CIS: Attagene CIS-FACTORIAL HepG2 Assay for human Retinoic Acid Receptor Alpha (RARE), DR5 submotif (AID 2282934); settings: HepG2 Attagene cis-factorial RARE DR5 reporter, mRNA; actives raise or lower the signal;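 on AC50: reporter responds to endogenous RAR alpha beta and gamma in HepG2 not RARA alone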
Summary of the method: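 HepG2 cells transiently transfected with multiplexed reporter units under cis (DR5 RARE) promoters, so endogenous transcription factor activity is measured. After 24 h compound exposure, reporter mRNA is quantified by RT-PCR with fluorescent labelling and capillary electrophoresis; bidirectional fitting versus DMSO.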

Measured: AC50

Chain of Retinoic acid receptor alpha (Homo sapiens) (P10276 whole entry, looked up): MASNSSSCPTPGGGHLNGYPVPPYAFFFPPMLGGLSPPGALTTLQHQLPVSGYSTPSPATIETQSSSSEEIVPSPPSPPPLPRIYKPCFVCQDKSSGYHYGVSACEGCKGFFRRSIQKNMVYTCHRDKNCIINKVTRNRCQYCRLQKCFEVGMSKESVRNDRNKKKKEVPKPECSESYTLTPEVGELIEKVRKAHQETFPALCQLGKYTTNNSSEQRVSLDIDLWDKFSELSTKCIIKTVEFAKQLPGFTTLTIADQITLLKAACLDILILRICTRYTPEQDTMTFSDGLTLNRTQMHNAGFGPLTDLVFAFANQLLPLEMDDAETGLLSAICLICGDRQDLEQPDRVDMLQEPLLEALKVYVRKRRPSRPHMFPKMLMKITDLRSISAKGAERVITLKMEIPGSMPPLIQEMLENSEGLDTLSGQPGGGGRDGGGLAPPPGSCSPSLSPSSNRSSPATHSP
Chain of Aryl hydrocarbon receptor (Homo sapiens) (P35869 whole entry, looked up): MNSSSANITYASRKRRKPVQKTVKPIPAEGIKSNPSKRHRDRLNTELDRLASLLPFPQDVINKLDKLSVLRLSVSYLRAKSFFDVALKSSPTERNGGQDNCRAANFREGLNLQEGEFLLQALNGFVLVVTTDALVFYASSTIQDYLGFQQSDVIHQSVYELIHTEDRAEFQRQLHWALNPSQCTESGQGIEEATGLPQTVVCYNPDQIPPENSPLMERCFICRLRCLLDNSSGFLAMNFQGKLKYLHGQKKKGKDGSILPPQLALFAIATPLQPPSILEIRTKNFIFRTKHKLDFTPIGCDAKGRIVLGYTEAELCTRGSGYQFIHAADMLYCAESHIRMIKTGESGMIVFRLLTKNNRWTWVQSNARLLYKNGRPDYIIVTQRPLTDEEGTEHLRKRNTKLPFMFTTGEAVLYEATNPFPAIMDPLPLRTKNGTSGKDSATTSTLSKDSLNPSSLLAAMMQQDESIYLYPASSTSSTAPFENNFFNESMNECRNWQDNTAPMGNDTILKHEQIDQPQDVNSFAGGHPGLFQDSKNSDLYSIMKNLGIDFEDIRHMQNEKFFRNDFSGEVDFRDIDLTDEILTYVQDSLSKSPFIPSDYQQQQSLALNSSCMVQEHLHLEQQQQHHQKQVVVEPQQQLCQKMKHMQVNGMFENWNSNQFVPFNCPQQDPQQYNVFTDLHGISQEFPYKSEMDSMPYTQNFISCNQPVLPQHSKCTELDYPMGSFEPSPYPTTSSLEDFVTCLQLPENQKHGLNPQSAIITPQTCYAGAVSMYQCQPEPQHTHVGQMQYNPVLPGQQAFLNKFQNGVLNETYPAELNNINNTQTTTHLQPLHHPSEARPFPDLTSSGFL
Chain of CCAAT/enhancer-binding protein beta (Homo sapiens) (P17676 whole entry, looked up): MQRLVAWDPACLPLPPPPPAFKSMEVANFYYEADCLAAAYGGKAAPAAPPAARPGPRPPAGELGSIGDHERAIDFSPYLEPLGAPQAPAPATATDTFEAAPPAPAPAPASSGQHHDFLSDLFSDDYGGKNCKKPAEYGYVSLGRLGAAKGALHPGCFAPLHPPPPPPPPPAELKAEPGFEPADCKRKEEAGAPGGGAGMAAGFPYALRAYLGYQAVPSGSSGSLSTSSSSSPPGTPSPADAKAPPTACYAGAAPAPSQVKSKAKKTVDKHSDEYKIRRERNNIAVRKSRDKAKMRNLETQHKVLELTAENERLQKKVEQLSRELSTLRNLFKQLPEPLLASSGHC

CCOC(=O)[C@H](O)[C@@H](O)C(=O)OCC
inactive: all assays above

CC1CCC(=O)C1=O (configuration not stated)
inactive: all assays above

c1ccc2sc(SSN3CCOCC3)nc2c1
inactive: [1] | [3] | [9]
active: [2] 146 µM | [4] 64 µM | [5] 100 µM | [6] 3.45 µM | [7] 43.2 µM | [8] 64.8 µM | [10] 170 µM

COC(Cc1ccccc1)OC
inactive: all assays above

Nc1ccc(O)c([N+](=O)[O-])c1
active: [6] 13.9 µM
inactive: all other assays above

CCC1(C)C(=O)N(Cl)C(=O)N1Cl (configuration not stated)
active: [2] 27.6 µM | [3] 38.9 µM | [7] 67.4 µM
inactive: all other assays above

C=CC(C)(O)CC/C=C(\C)CC (configuration not stated)
inactive: all assays above

NNS(=O)(=O)c1ccc(Oc2ccc(S(=O)(=O)NN)cc2)cc1
active: [6] 62.3 µM
inactive: all other assays above

CCCCCC[C@@H](O)C/C=C\CCCCCCCC(=O)OCC(O)CO (some centres not stated)
active: [4] 131 µM | [5] 163 µM | [7] 75.7 µM | [8] 158 µM
inactive: all other assays above

CCCCCC(=O)OCC
inactive: all assays above

CC(C)(C)NC(=O)[C@H]1CC[C@H]2[C@@H]3CC[C@H]4NC(=O)C=C[C@]4(C)[C@H]3CC[C@]12C
inactive: all assays above

CC12CCC(CC1)C(C)(C)O2
inactive: all assays above

CCCCCCCCCC(C)=O
inactive: all assays above

CCNc1nc(NC(C)(C)C)nc(OC)n1
inactive: all assays above

CCOC(=O)CC(=O)c1ccccc1
inactive: all assays above

CCCCCCCC(=O)OCC
inactive: all assays above

C=CCCCCCCCCO
active: [6] 29.3 µM
not listed: [10]
inactive: all other assays above

OCCCc1ccccc1
inactive: all assays above

C=C(C)[C@@H]1CC=C(C)CC1
not listed: [9] | [10]
inactive: all other assays above

Clc1cccnc1
inactive: all assays above

O=C(Cl)c1ccc(C(=O)Cl)cc1
inactive: all assays above

CCN(CC)c1cccc(C)c1
inactive: all assays above

CCc1cccc(C)c1N
inactive: all assays above

c1ccc(-c2nc3ccccc3[nH]2)cc1
inactive: all assays above

CC(C)C(=O)OCCOc1ccccc1
inactive: all assays above

CCCCC(CC)COC(=O)/C=C/c1ccc(OC)cc1 (configuration not stated)
inactive: all assays above

COc1ccc(C(=O)c2ccccc2)c(O)c1
active: [4] 79.6 µM | [5] 115 µM | [7] 168 µM | [9] 158 µM
inactive: all other assays above

Cn1cccc1
active: [7] 26.4 µM
inactive: all other assays above

C=C(C)C1CC=C(C)C(OC(C)=O)C1 (configuration not stated)
inactive: all assays above

O=C1CCCCCCCCCCCN1
active: [1] 53.3 µM
inactive: all other assays above

CCCSSCCC
inactive: all assays above

Cc1cccc(C(C)(C)C)c1O
inactive: all assays above

CCCCCCCCCCCCC
inactive: all assays above

O=C(Oc1ccccc1)c1ccccc1C(=O)Oc1ccccc1
active: [7] 46.3 µM
inactive: all other assays above

CCCCCC1=CCCC1=O
active: [1] 0.106 µM
inactive: all other assays above

COC(=O)CC(C)CCC=C(C)C (configuration not stated)
inactive: all assays above

Oc1ccccc1Cc1ccccc1O
active: [5] 114 µM
inactive: all other assays above

O=C1c2ccccc2C(=O)c2cc(S(=O)(=O)O)ccc21
inactive: all assays above

CC(C=O)c1ccccc1 (configuration not stated)
inactive: all assays above

Cc1c(O)cccc1O
active: [6] 37.8 µM
inactive: all other assays above

Cc1ccccc1CCO
inactive: all assays above

CC(C)C(=O)OCCc1ccccc1
inactive: all assays above

CCCCOCCOC(=O)COc1ccc(Cl)cc1Cl
active: [1] 10.8 µM
inactive: all other assays above

CCCCCOC(=O)CCCCC
inactive: all assays above

CC(=O)OC/C=C(/C)CCC=C(C)C
inactive: all assays above

O=C(O)CCCC(=O)O
inactive: all assays above

CCCCCCCOC(=O)c1ccc(O)cc1
active: [1] 0.496 µM | [5] 24.3 µM | [6] 49.8 µM | [10] 53.1 µM
inactive: all other assays above

C=CC(=O)OCCCCCCCCCC
active: [10] 46 µM
inactive: all other assays above

CC1(C)CC(O)CC(C)(C)N1[O]
active: [4] 26.2 µM | [7] 26.6 µM
inactive: all other assays above

CCCCOC(=O)CCC(C)=O
inactive: all assays above
